Screening results (PubChem)
In the library only some 2.4% were active in any assay of this set; here they are far more common.
D2 PAM-1: positive allosteric modulators of human D2 dopamine receptor | P14416 | DiscoveRx D2 beta-arrestin cells, luminescence, 90 min; 100% = 57 uM dopamine signal | potentiation, % (concentration not given with the values) | 360,000 tested, 0.23% active | AID 624464; in the data active = potentiation above about 50%; inconclusive = mostly about 30% to 49%
Target sequence (P14416 whole entry, looked up): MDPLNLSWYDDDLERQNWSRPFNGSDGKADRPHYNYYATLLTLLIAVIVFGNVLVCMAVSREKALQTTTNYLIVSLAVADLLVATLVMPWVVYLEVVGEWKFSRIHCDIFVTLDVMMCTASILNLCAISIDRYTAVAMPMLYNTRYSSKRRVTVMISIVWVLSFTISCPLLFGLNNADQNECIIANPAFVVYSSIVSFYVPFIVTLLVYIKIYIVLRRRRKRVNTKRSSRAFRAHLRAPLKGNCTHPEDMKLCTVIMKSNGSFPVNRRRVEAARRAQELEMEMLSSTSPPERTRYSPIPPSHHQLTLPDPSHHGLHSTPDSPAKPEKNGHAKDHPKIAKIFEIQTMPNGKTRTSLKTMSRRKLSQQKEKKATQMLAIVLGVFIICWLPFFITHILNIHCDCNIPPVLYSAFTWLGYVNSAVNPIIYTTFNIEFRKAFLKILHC
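D2 cells co-treated with compound plus 50 nM dopamine (EC20) for 90 min at 37 deg C to detect potentiation. Beta-arrestin recruitment was read as enzyme-fragment luminescence after 1 h at ambient temperature. Full response was set by 57 uM dopamine.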
D2 ag-1: activates the human D2 dopamine receptor; P14416; HEK293 T-REx D2 cells, calcium flux agonist mode; activation, % at 2 µM; 340,000 tested, 0.53% active;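 active = activation over 3 SD above normal in the single-dose calcium agonist read, cut at about 30% in these data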
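Agonism is scored from calcium flux in a force-coupled, inducible HEK293 cell line expressing D2, read kinetically for 180 s after compound addition against dopamine controls.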
D2 antag: D2 dopamine receptor (human) antagonism | 340,000 tested, 2% active | HEK293 TREx D2 cells, calcium flux, dopamine EC80 | P14416 | inhibition, % at 10 µM; in the data active = inhibition above about 30%; inactive = below that, where a call was filed
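Calcium flux kinetic readout in an inducible HEK293 TREx D2 line plated overnight at 30 C. After 180 s compound exposure, an EC80 dopamine challenge follows with another 180 s kinetic read to detect antagonism.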
D2 ag-2: agonists of human D2 dopamine receptor (beta-arrestin); P14416; DiscoveRx PathHunter D2 beta-arrestin, luminescence, 90 min; 100% = 57 uM dopamine signal; activation, % (concentration not given with the values); 360,000 tested, 0.084% active; in the data active = activation above about 40%; inconclusive = between about 15% and that limit
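DiscoveRx PathHunter D2 beta-arrestin cells (2,100/well) attached overnight, then compound-stimulated 90 min at 37 C in HBSS/10 mM HEPES/0.1% Tween-20 buffer; beta-galactosidase complementation read by luminescence after 1 h at ambient temperature. Dopamine 57 uM final (EC100) as control.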
D2 PAM-2: positively modulates the human D2 dopamine receptor allosterically; P14416; HEK293 T-REx D2, calcium flux, EC20 dopamine potentiation; potentiation, % at 10 µM; 340,000 tested, 0.34% active; AID 485347;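 active = potentiation over 3 SD above the plate norm, cut at about 30% in these data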
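Primary screen. Calcium kinetics in induced HEK293 T-REx D2 cells: compound pre-addition 180 s, EC20 dopamine, 180 s more.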
Of the large screens only hits and unclear results are named; the others gave an inactive call.

CCn1c(SCC(=O)Nc2cc3oc4ccccc4c3cc2OC)nnc1-c1cccs1	D2 ag-1 37, D2 antag 45
CC1CCCC(NC(=O)c2cn(C)c3ccc(S(=O)(=O)N4CCCC4)cc3c2=O)C1C (stereo not given)	D2 antag 30.8 (no result: D2 PAM-1, D2 ag-2)
Cc1c(C(=O)OC2CCCCC2)sc2nc[nH]c(=O)c12	D2 PAM-2 30.9
CNC(=O)c1nn(-c2ccccc2)ccc1=O	none
COc1ccc(C(CNC(=O)c2cc3ccccc3o2)N2CCCCC2)cc1 (stereo not given)	D2 antag 67
CCc1cc(C(=O)NNC(=O)CCl)sc1C	none
O=S(=O)(Nc1cccc(S(=O)(=O)N2CCOCC2)c1)c1cccs1	D2 ag-1 31.6
CC(C)CCn1c(=O)c2sccc2n2c(CCCC(=O)Nc3ccc(C(C)C)cc3)nnc12	none (no result: D2 PAM-1, D2 ag-1, D2 antag, D2 ag-2)
COCCCn1c(=O)c2sccc2n(Cc2cccc(C)c2)c1=O	D2 antag 41
CCc1ccc(NC(=S)NC2CCN(Cc3ccccc3)CC2)cc1	D2 antag 98.2
CCOc1ccc(C(=O)/C=C/c2cn(CC(O)CN3CCc4ccccc43)c3ccccc23)cc1 (stereo not given)	none (no result: D2 PAM-1, D2 antag, D2 ag-2, D2 PAM-2)
COc1ccc(NC(=O)C(=O)NCCN2CCN(C(=O)c3ccc(C)cc3)CC2)cc1	D2 antag 46
CCN(CC)CCNC(=O)c1cc2c(-c3ccc(Cl)cc3)nn(C)c2s1	none
Cc1oc(-c2cccc(Cl)c2)nc1CSc1nc2c(c(=O)[nH]1)CCC2	none
Cc1ccc(-n2ncc3c(=O)[nH]c(SCC(=O)N4CCOCC4)nc32)cc1	none
COc1ccccc1N1CCN(Cc2cnc3ccc(Cl)cn23)CC1	D2 antag 55.2
CCOC(=O)N1CCC(N(CCOC)C(=O)Nc2ccc(Cl)cc2)CC1	none
CCOC(=O)N1CCC(NC(=O)C(NS(=O)(=O)c2cccc3nsnc23)c2ccccc2)CC1 (stereo not given)	none
CCCOc1cc(C)c(Cl)cc1S(=O)(=O)N(CC)CC	none
COc1ccc2nc(NC(=O)Nc3ccccc3)sc2c1	none
CC(C)c1ccc(-c2nnn(CCC(=O)O)n2)cc1	D2 PAM-1 81, D2 ag-2 inconclusive
CCOC(=O)C1CCN(C(=O)CCc2ccccc2)CC1	none
CSc1ccc(CN2CCC2(C)C(=O)Nc2cnc3ccccc3c2)cc1 (stereo not given)	none (no result: D2 ag-1, D2 antag, D2 PAM-2)
COc1cccc(CN(C)S(=O)(=O)c2ccccc2Br)c1	none (no result: D2 ag-1, D2 antag, D2 PAM-2)
O=C(N/N=C\c1c(O)ccc2ccccc12)c1cncc(Br)c1	D2 ag-1 66.4
COc1ccc(CC(=O)Nc2cc(F)ccc2F)cc1S(=O)(=O)N1CCOCC1	none (no result: D2 ag-1, D2 antag, D2 PAM-2)
O=C(CNC(=O)c1cccc([N+](=O)[O-])c1)NC1CCCc2ccccc21 (stereo not given)	none
Cn1c2ccccc2c2c(C(=O)N3CCN(c4ccccn4)CC3)cn(C3CCCC3)c(=O)c21	D2 antag 31.1
C=CCn1c(=O)c(C#N)cc2c(=O)n3ccccc3nc21	D2 antag 58
CCOCc1cc(CN2CCN(c3ccccc3OC)CC2)c(O)c2ncccc12	none (no result: D2 PAM-1, D2 antag, D2 ag-2)
N#C/C(=C1\C(=O)Nc2c(Cl)cc(Cl)cc21)c1nnc2n1CCCCC2	D2 PAM-1 67 (no result: D2 ag-1, D2 antag, D2 PAM-2)
COc1ccc(C(CNC(=O)COc2ccc(Cl)cc2C)N2CCCCC2)cc1 (stereo not given)	none
N#CC1(NC(=O)COC(=O)c2nc(Cl)c(Cl)c(N)c2Cl)CCCCC1	D2 ag-1 30.6
COc1ccc(C(=O)C2CCCN(Cc3cn[nH]c3-c3ccc(F)cc3)C2)cc1OC (stereo not given)	none
COc1cccc(NC(=O)CSC2=C(C#N)C(c3ccco3)C3=C(CCCC3=O)N2)c1 (stereo not given)	D2 antag 36.9
Cc1ccccc1C(=O)NCCCNC(=O)c1ccccn1	D2 PAM-2 31
CS(=O)(=O)N1CCCC(C(=O)N2CCN(c3cccc(Cl)c3)CC2)C1 (stereo not given)	D2 antag 31.2
Cn1cccc1-c1cc2n(n1)CCC(=O)N2CCCC(=O)NCc1ccc(F)cc1	none (no result: D2 PAM-1, D2 antag, D2 ag-2)
CCc1ccc(NC(=O)Cn2c(=O)n(Cc3ccco3)c(=O)c3oc4ccccc4c32)cc1	none (no result: D2 PAM-1, D2 antag, D2 ag-2)
COc1ccc(CN2CCNC(=O)C2CC(=O)NCC2CCOCC2)c(F)c1 (stereo not given)	none
O=C(O)c1n[nH]c2c1CCCCC2	none
O=C(NCc1ccccc1CN1CCCC1)c1cccc(S(=O)(=O)N2CCOCC2)c1	D2 antag 49.4
Cc1nn(-c2ccccc2)c(Cl)c1/C=N/NC(N)=O	none
O=C(c1ccc2nc(N3CCCCC3)sc2c1)N1CCN(Cc2ccc3c(c2)OCO3)CC1	D2 ag-1 49
Cn1c(=O)n(Cc2ccccc2)c(=O)c2c1nc1n2CCCN1Cc1ccccc1	none
COc1ccc(CCN2C(=O)c3[nH]nc(-c4ccccc4O)c3C2c2cccc(OC)c2)cc1 (stereo not given)	none (no result: D2 PAM-1, D2 antag, D2 ag-2)
N#CC1(NC(=O)COC(=O)c2ncc(Cl)c(Cl)c2Cl)CCCCC1	none
O=C(CCNC(=O)N1CC(=O)Nc2ccccc21)Nc1ccc(Br)cc1F	D2 antag 55.4
C[N+](C)(CCOc1ccccc1)Cc1ccccc1 (tested in a mixture with another compound)	D2 PAM-1 74.3, D2 ag-2 inconclusive
COc1cccc(C2C(C(=O)Nc3ccccc3OC)=C(C)Nc3nc(-c4ccco4)nn32)c1 (stereo not given)	none (no result: D2 PAM-1, D2 antag, D2 ag-2)
Cc1ccc(S(=O)(=O)N(CC(=O)Nc2cccnc2)c2cccc([N+](=O)[O-])c2)cc1	D2 antag 50
CCOc1cc(CNc2ccc(N3CCN(C(C)=O)CC3)cc2)cc(Br)c1OC	D2 PAM-1 74.3
COc1ccc(/C=N/NC(=O)COc2ccccc2-c2ccccc2)cc1	D2 antag 39
Cn1c(N)c(C(=O)/C=C/c2ccccc2)c(=O)[nH]c1=O	D2 antag 54
O=C1CCC(c2ccccc2)N1C(=O)c1cccnc1 (stereo not given)	D2 PAM-2 37.9
COc1ccc(C)cc1NC(=O)NCc1ccc2c(c1)CCN2C(=O)c1ccccc1	none (no result: D2 PAM-1, D2 antag, D2 ag-2)
COc1cc(OC)cc(C(=O)NCC(=O)Nc2ccc(OC)c(Cl)c2)c1	D2 antag 37
CCOC(=O)C1=C(C)N=C2SC(C)C(=O)N2C1c1ccc(OC(C)=O)c(OC)c1 (stereo not given)	D2 PAM-2 38.2
O=C(CSc1n[nH]c(-c2ccc(S(=O)(=O)N3CCCCC3)cc2)n1)Nc1nccs1	D2 antag 39
CCCCCCCCOc1ccc(C2CC(=O)NC2=O)cc1 (stereo not given)	none
COC(=O)c1cc(C(=O)OC)cc(-n2c(C)cc(C(=O)CC#N)c2C)c1	D2 antag 33
CCOc1cc(C)c(Cl)cc1S(=O)(=O)N(C)C	D2 antag 49
COc1ccc(C(CNC(=O)c2cc3c(s2)CCC(C)C3)N2CCOCC2)cc1 (stereo not given)	none
COc1cc(S(=O)(=O)N2CCCCC2)ccc1NC(=O)c1ccccc1Cl	D2 PAM-2 48
NC(=S)N/N=C/c1ccc2ccccc2c1	D2 antag 48.1
CC(C)CC(=O)Nc1ccccc1N1CCN(C(=O)c2ccccc2)CC1	D2 PAM-1 62
